Assays:
Assay in all cases: DAPPL (digital affinity profiling via proximity ligation, sequencing); 10 mM Tris-HCl pH 7.5, 50 mM NaCl, 1 mM DTT, 4% glycerol, room temperature, 30 min; GST-TFs on glutathione beads, 16-mer random dsDNA library, 0.1% formaldehyde crosslink after washing; high values mean tight binding
Settings in all cases: protein: recombinant; tags: N-terminal GST; dsDNA, one strand shown
[1] = molecular target: T1, ERF (Homo sapiens, UniProt P50548 1-548)
T1 sequence: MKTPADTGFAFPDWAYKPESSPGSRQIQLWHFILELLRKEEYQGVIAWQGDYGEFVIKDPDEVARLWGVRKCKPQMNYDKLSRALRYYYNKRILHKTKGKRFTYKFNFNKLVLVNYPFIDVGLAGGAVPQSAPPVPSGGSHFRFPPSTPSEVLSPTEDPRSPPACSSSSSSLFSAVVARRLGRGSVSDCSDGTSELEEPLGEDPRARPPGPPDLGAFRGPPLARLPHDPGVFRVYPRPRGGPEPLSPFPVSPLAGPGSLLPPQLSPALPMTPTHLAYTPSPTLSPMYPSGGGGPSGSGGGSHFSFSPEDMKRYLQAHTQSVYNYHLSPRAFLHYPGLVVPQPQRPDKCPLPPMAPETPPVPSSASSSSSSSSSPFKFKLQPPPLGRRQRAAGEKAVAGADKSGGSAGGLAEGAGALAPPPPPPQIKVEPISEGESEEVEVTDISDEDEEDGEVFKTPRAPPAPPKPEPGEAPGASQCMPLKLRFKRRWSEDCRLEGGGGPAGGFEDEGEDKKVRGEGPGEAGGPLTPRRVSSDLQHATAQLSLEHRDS
Method in brief: (§1)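 Binding signal is each hexamer's read frequency for a factor divided by its frequency in the tag-only sample. The factors were GST-fused human transcription factors from yeast, captured on glutathione beads, DNA-barcoded and pooled with that sample. Pools were incubated with 200 nmole of a random double-stranded 16-mer DNA library in Tris/NaCl/DTT/glycerol buffer at room temperature for 30 min, then washed, crosslinked with 0.1% formaldehyde, proximity-ligated with BsaI/T4 ligase (1 h, 37 °C), PCR-amplified and sequenced on an Illumina NextSeq500.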

[2] = molecular target: T2, ETV3L (Homo sapiens, UniProt Q6ZN32 1-361)
T2 sequence: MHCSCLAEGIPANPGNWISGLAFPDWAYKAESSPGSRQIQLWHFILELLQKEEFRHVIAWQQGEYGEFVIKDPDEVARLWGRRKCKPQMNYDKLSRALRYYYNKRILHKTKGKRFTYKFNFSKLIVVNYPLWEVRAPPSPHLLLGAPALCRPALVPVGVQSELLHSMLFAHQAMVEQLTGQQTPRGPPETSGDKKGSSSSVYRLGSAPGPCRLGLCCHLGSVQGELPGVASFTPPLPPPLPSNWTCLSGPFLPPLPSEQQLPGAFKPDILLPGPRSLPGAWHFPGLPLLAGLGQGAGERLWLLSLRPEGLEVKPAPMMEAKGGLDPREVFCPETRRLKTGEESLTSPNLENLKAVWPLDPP
Method in brief: as §1

[3] = molecular target: T3, ETS2 (Homo sapiens, UniProt P15036 1-469)
T3 sequence: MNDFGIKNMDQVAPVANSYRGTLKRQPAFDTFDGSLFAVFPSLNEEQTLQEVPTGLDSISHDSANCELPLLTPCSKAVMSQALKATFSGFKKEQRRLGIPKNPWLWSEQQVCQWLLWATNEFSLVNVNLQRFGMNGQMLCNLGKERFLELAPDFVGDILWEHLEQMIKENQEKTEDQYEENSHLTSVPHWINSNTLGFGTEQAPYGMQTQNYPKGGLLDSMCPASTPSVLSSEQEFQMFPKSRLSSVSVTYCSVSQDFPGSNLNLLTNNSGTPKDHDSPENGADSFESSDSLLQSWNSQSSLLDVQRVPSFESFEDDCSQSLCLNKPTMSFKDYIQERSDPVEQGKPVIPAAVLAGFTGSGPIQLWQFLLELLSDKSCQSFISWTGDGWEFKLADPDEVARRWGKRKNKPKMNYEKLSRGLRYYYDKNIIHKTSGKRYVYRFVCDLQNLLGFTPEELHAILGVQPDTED
Method in brief: as §1

[4] = molecular target: T4, SPDEF (Homo sapiens, UniProt O95238 1-335)
T4 sequence: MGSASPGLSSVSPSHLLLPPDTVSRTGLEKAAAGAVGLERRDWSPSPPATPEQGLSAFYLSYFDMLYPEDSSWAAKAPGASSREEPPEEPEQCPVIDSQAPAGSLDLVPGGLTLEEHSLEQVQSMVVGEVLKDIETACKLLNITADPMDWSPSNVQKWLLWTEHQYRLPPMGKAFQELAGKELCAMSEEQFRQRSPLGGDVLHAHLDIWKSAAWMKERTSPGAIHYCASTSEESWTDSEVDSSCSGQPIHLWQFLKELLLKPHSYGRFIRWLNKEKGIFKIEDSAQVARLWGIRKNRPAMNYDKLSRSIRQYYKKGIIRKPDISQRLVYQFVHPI
Method in brief: as §1

[5] = molecular target: T5, ETV7 (Homo sapiens, UniProt Q9Y603 1-341)
T5 sequence: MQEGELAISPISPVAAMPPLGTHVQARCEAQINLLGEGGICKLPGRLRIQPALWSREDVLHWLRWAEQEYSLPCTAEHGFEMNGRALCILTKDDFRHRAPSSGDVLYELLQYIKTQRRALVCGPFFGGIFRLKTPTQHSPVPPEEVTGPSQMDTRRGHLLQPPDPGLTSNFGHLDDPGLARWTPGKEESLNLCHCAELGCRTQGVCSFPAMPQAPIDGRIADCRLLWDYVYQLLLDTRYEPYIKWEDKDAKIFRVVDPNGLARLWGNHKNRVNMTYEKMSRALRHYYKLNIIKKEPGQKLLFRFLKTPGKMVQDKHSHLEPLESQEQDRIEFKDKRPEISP
Method in brief: as §1

[6] = molecular target: T6, ELF5 (Homo sapiens, UniProt Q9UKW6-2 1-255)
T6 sequence: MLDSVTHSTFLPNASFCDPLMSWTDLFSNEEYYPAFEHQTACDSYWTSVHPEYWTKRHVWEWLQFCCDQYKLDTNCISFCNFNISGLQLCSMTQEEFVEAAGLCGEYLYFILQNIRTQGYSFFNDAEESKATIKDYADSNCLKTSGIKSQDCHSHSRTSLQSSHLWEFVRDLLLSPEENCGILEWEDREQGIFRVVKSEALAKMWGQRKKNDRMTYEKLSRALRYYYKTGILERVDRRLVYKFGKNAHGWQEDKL
Method in brief: as §1

[7] = molecular target: T7, ETV3 (Homo sapiens, UniProt P41162-2 1-143)
T7 sequence: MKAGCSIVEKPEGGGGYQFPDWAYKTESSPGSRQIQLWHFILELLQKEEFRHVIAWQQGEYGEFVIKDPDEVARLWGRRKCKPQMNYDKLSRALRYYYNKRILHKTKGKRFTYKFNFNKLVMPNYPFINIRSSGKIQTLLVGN
Method in brief: as §1

[8] = molecular target: ETV6 (Homo sapiens, UniProt P41212 1-452)
Method in brief: as §1

Sequence of ETV6 (P41212 whole entry): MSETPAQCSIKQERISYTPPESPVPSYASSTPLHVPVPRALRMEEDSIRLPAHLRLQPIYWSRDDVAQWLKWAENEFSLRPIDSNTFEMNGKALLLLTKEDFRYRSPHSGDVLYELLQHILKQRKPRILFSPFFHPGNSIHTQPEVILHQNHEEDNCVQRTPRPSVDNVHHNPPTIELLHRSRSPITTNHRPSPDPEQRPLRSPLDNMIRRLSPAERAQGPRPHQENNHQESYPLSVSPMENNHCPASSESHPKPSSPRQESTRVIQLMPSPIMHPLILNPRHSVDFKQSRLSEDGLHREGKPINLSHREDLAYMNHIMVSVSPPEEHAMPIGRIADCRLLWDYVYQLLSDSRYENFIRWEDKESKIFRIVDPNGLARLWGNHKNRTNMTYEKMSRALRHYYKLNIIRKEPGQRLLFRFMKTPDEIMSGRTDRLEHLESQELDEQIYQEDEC

Sequence | binding signal [1] | binding signal [2] | binding signal [3] | binding signal [4] | binding signal [5] | binding signal [6] | binding signal [7] | binding signal [8]
AATTAC | 1.35 fold enrichment (6-mer frequency, TF over GST control) | 1.25 fold enrichment (6-mer frequency, TF over GST control) | 1.36 fold enrichment (6-mer frequency, TF over GST control) | 1.24 fold enrichment (6-mer frequency, TF over GST control) | 1.36 fold enrichment (6-mer frequency, TF over GST control) | 1.33 fold enrichment (6-mer frequency, TF over GST control) | 1.26 fold enrichment (6-mer frequency, TF over GST control) | 1.38 fold enrichment (6-mer frequency, TF over GST control)
TTCCTG | 1.87 fold enrichment (6-mer frequency, TF over GST control) | 2.35 fold enrichment (6-mer frequency, TF over GST control) | 2.4 fold enrichment (6-mer frequency, TF over GST control) | 2.25 fold enrichment (6-mer frequency, TF over GST control) | 2.03 fold enrichment (6-mer frequency, TF over GST control) | 3.79 fold enrichment (6-mer frequency, TF over GST control) | 2.66 fold enrichment (6-mer frequency, TF over GST control) | 2.57 fold enrichment (6-mer frequency, TF over GST control)
TGTTTC | 1.86 fold enrichment (6-mer frequency, TF over GST control) | 1.84 fold enrichment (6-mer frequency, TF over GST control) | 1.79 fold enrichment (6-mer frequency, TF over GST control) | 1.81 fold enrichment (6-mer frequency, TF over GST control) | 1.89 fold enrichment (6-mer frequency, TF over GST control) | 2.08 fold enrichment (6-mer frequency, TF over GST control) | 1.83 fold enrichment (6-mer frequency, TF over GST control) | 1.95 fold enrichment (6-mer frequency, TF over GST control)
AATCTG | 1.41 fold enrichment (6-mer frequency, TF over GST control) | 1.39 fold enrichment (6-mer frequency, TF over GST control) | 1.52 fold enrichment (6-mer frequency, TF over GST control) | 1.37 fold enrichment (6-mer frequency, TF over GST control) | 1.46 fold enrichment (6-mer frequency, TF over GST control) | 1.37 fold enrichment (6-mer frequency, TF over GST control) | 1.43 fold enrichment (6-mer frequency, TF over GST control) | 1.4 fold enrichment (6-mer frequency, TF over GST control)
TCCCCT | 1.69 fold enrichment (6-mer frequency, TF over GST control) | 1.64 fold enrichment (6-mer frequency, TF over GST control) | 1.69 fold enrichment (6-mer frequency, TF over GST control) | 1.54 fold enrichment (6-mer frequency, TF over GST control) | 1.58 fold enrichment (6-mer frequency, TF over GST control) | 1.76 fold enrichment (6-mer frequency, TF over GST control) | 1.54 fold enrichment (6-mer frequency, TF over GST control) | 1.65 fold enrichment (6-mer frequency, TF over GST control)
ACTTCA | 1.33 fold enrichment (6-mer frequency, TF over GST control) | 1.4 fold enrichment (6-mer frequency, TF over GST control) | 1.42 fold enrichment (6-mer frequency, TF over GST control) | 1.37 fold enrichment (6-mer frequency, TF over GST control) | 1.54 fold enrichment (6-mer frequency, TF over GST control) | 1.4 fold enrichment (6-mer frequency, TF over GST control) | 1.29 fold enrichment (6-mer frequency, TF over GST control) | 1.35 fold enrichment (6-mer frequency, TF over GST control)
TTCAGG | 1.15 fold enrichment (6-mer frequency, TF over GST control) | 1.1 fold enrichment (6-mer frequency, TF over GST control) | 1.12 fold enrichment (6-mer frequency, TF over GST control) | 1.25 fold enrichment (6-mer frequency, TF over GST control) | 1.15 fold enrichment (6-mer frequency, TF over GST control) | 1.15 fold enrichment (6-mer frequency, TF over GST control) | 1.1 fold enrichment (6-mer frequency, TF over GST control) | 1.11 fold enrichment (6-mer frequency, TF over GST control)

From paper PMC7862700, “An all-to-all approach to the identification of sequence-specific readers for epigenetic DNA modifications on cytosine”
